“And” between values parts separate entries of the source, which are not always exact repeats. Identical values can stand only once. Hit rate of the full screen: of about 5,500 compounds, about 2,000 (36%) were called active. Inconclusive results (about 18%) are left out. Rule as the data show it: active = normalized growth mostly below about 0.91 (no sharp cut-off); inconclusive = no clear call, values can overlap the other calls; inactive = mostly above about 0.92. This is one part of the list.
Test: chemical genetic growth profiling, strain panel (AID 1159580);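 also: tested at 20 µM; growth read once vehicle control cultures reached saturation at 30 °C; 1 = growth at the plate median or of vehicle wells; lower values mean less growth of the strain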
Conditions: S. cerevisiae deletion strains, growth OD

Measured: normalized growth

COc1ccc(-c2cc(=O)c3c(O)c(OC)c(O[C@H]4O[C@H](CO[C@@H]5O[C@@H](C)[C@H](O)[C@@H](O)[C@H]5O)[C@@H](O)[C@H](O)[C@H]4O)cc3o2)cc1
inactive: locus YAL021C, strain ccr4, hits give low values 1.02 | locus YAL026C, strain drs2, hits give low values 1 | locus YAL030W, strain snc1, hits give low values 1.01 | locus YBL061C, strain skt5, hits give low values 0.996 | locus YBR009C, strain hhf1, hits give low values 1 | locus YBR021W, strain FUR4, hits give low values 1.02 | locus YBR023C, strain chs3, hits give low values 0.996 | locus YBR171W, strain sec66, hits give low values 0.989 | locus YBR229C, strain ROT2, hits give low values 1.01 | locus YBR231C, strain swc5, hits give low values 0.977 | locus YBR279W, strain paf1, hits give low values 0.987 | locus YCL011C, strain gbp2, hits give low values 0.991 | locus YCL016C, strain dcc1, hits give low values 1.01 | locus YCL029C, strain bik1, hits give low values 1.04 | locus YCL061C, strain MRC1, hits give low values 1 | locus YCL069W, strain vba3, hits give low values 1 | locus YCR088W, strain abp1, hits give low values 1.01 | locus YDL005C, strain med2, hits give low values 1 | locus YDL035C, strain GPR1, hits give low values 1.02 | locus YDL040C, strain nat1, hits give low values 0.98 | locus YDL074C, strain BRE1, hits give low values 1.01 | locus YDL101C, strain DUN1, hits give low values 1.02 | locus YDL185W, strain tfp1, hits give low values 1.01 | locus YDL192W, strain arf1, hits give low values 1.01 | locus YDR001C, strain nth1, hits give low values 1 | locus YDR069C, strain doa4, hits give low values 0.967 | locus YDR101C, strain arx1, hits give low values 1.02 | locus YDR137W, strain rgp1, hits give low values 1.05 | locus YDR150W, strain NUM1, hits give low values 1.01 | locus YDR159W, strain sac3, hits give low values 0.995 | locus YDR162C, strain NBP2, hits give low values 1.03 | locus YDR195W, strain ref2 0.978 | locus YDR297W, strain sur2, hits give low values 0.988 | locus YDR318W, strain mcm21, hits give low values 1.02 | locus YDR334W, strain swr1, hits give low values 0.99 | locus YDR335W, strain msn5, hits give low values 1 | locus YDR388W, hits give low values 1.01 | locus YDR392W, strain spt3, hits give low values 0.981 | locus YDR502C, strain sam2, hits give low values 1.01 | locus YEL003W, strain gim4, hits give low values 0.982 | locus YEL037C, strain rad23, hits give low values 1 | locus YEL061C, strain CIN8 (second series), hits give low values 0.996 | locus YER015W, strain faa2, hits give low values 0.984 | locus YER016W, strain bim1, hits give low values 0.992 | locus YER110C, hits give low values 1.02 | locus YER111C, strain swi4, hits give low values 0.979 | locus YER155C, strain BEM2 (second series), hits give low values 0.972 | locus YER155C, strain BEM2, hits give low values 1.04 | locus YER167W, strain BCK2, hits give low values 1.02 | locus YFR010W, strain ubp6, hits give low values 0.994 | locus YGL078C, strain dbp3, hits give low values 1.01 | locus YGL086W, strain mad1, hits give low values 1.01 | locus YGL167C, strain pmr1, hits give low values 0.983 | locus YGL173C, strain kem1, hits give low values 0.996 | locus YGL227W, strain vid30, hits give low values 1 | locus YGL240W, strain doc1, hits give low values 0.998 | locus YGL248W, strain PDE1, hits give low values 1.01 | locus YGL253W, strain hxk2, hits give low values 1 | locus YGR078C, strain PAC10, hits give low values 0.999 | locus YGR135W, strain pre9, hits give low values 0.993 | locus YGR229C, strain SMI1, hits give low values 1.16 | locus YGR252W, strain gcn5, hits give low values 0.955 | locus YHR013C, strain ard1, hits give low values 1 | locus YHR027C, strain rpn1, hits give low values 0.99 | locus YHR030C, strain SLT2, hits give low values 1.02 and 0.993 | locus YHR079C, strain IRE1 (second series), hits give low values 1.01 | locus YHR079C, strain IRE1, hits give low values 1.01 | locus YHR094C, strain hxt1, hits give low values 1.01 | locus YHR129C, strain ARP1, hits give low values 1 | locus YHR142W, strain chs7, hits give low values 1.01 | locus YHR200W, strain rpn10, hits give low values 1.01 | locus YIL066C, strain RNR3, hits give low values 1.02 | locus YIL073C, strain SPO22, hits give low values 1.08 | locus YIL125W, strain kgd1, hits give low values 1.01 | locus YIR030C, strain dcg1, hits give low values 1.02 | locus YJL092W, strain hpr5, hits give low values 0.994 | locus YJL095W, strain BCK1 (second series), hits give low values 1 | locus YJL095W, strain BCK1, hits give low values 1.02 and 0.995 | locus YJL115W, strain asf1, hits give low values 0.999 | locus YJL129C, strain trk1, hits give low values 0.994 | locus YJL134W, strain LCB3, hits give low values 1.02 | locus YJL154C, strain vps35, hits give low values 1 | locus YJL164C, strain tpk1, hits give low values 1 | locus YJL166W, strain qcr8, hits give low values 1 | locus YJL168C, strain set2, hits give low values 1 | locus YJL187C, strain SWE1 (second series), hits give low values 1.01 | locus YJL187C, strain SWE1, hits give low values 1.02 | locus YJR066W, strain TOR1, hits give low values 0.906 | locus YKL009W, strain mrt4, hits give low values 1.05 | locus YKL068W, hits give low values 1.02 | locus YKL085W, strain MDH1 (second series), hits give low values 1.02 | locus YKL085W, strain MDH1, hits give low values 1.02 | locus YKL160W, strain elf1, hits give low values 0.997 | locus YKL190W, strain CNB1, hits give low values 1.01 | locus YKR001C, strain vps1, hits give low values 1.01 | locus YKR026C, strain gcn3, hits give low values 0.992 | locus YKR091W, strain srl3, hits give low values 0.998 | locus YLL001W, strain dnm1, hits give low values 1 | locus YLL026W, hits give low values 0.998 | locus YLL041C, strain sdh2, hits give low values 1 | locus YLR027C, strain aat2, hits give low values 0.988 | locus YLR039C, strain RIC1, hits give low values 1.1 | locus YLR058C, strain SHM2, hits give low values 1.02 | locus YLR102C, strain apc9, hits give low values 1.02 | locus YLR113W, strain HOG1, hits give low values 1.04 | locus YLR221C, strain rsa3, hits give low values 0.995 | locus YLR258W, strain gsy2, hits give low values 1.02 | locus YLR262C, strain YPT6 (second series), hits give low values 1.03 | locus YLR268W, strain sec22, hits give low values 1.03 | locus YLR320W, strain mms22, hits give low values 0.998 | locus YLR342W, strain FKS1 (second series), hits give low values 1.03 | locus YLR342W, strain FKS1, hits give low values 1 | locus YLR357W, strain rsc2, hits give low values 0.964 | locus YLR370C, strain arc18, hits give low values 0.995 | locus YLR371W, strain rom2, hits give low values 1.03 | locus YLR384C, strain iki3, hits give low values 0.978 | locus YLR418C, strain cdc73, hits give low values 1.03 | locus YML016C, strain PPZ1, hits give low values 0.991 | locus YML032C, strain rad52, hits give low values 1.03 | locus YML120C, strain ndi1, hits give low values 1.01 | locus YML124C, strain tub3, hits give low values 1.02 | locus YMR058W, strain fet3, hits give low values 0.928 | locus YMR078C, strain ctf18, hits give low values 1.02 | locus YMR125W, strain sto1, hits give low values 1 | locus YMR129W, hits give low values 0.996 | locus YMR205C, strain PFK2, hits give low values 1.05 | locus YMR223W, strain ubp8, hits give low values 1.01 | locus YMR231W, strain pep5, hits give low values 0.96 | locus YMR307W, strain GAS1, hits give low values 1.08 | locus YNL067W, strain RPL9B, hits give low values 1.01 | locus YNL071W, strain lat1, hits give low values 1.01 | locus YNL128W, strain TEP1, hits give low values 1.03 | locus YNL183C, strain NPR1, hits give low values 0.938 | locus YNL209W, strain ssb2, hits give low values 0.986 | locus YNL233W, strain BNI4, hits give low values 1.01 | locus YNL248C, strain rpa49, hits give low values 0.996 | locus YNL250W, strain rad50, hits give low values 1.04 | locus YNL271C, strain bni1, hits give low values 1.01 | locus YNL298W, strain CLA4, hits give low values 1.02 | locus YNL307C, strain MCK1, hits give low values 1.01 | locus YNL322C, strain KRE1 (second series), hits give low values 1 | locus YNR049C, strain mso1, hits give low values 1 | locus YNR052C, strain pop2, hits give low values 1.01 | locus YOL012C, strain htz1 0.859 | locus YOL147C, strain pex11, hits give low values 0.996 | locus YOR001W, strain rrp6, hits give low values 0.98 | locus YOR061W, strain CKA2, hits give low values 1.02 | locus YOR069W, strain VPS5, hits give low values 1.01 | locus YOR070C, strain gyp1, hits give low values 0.985 | locus YOR080W, strain dia2, hits give low values 0.992 | locus YOR083W, strain WHI5, hits give low values 0.998 | locus YOR106W, strain vam3, hits give low values 0.992 | locus YOR136W, strain idh2, hits give low values 1.02 | locus YOR144C, strain elg1, hits give low values 1.02 | locus YOR184W, strain ser1, hits give low values 1.04 | locus YOR231W, strain MKK1, hits give low values 1.03 | locus YOR265W, strain rbl2, hits give low values 1.02 | locus YOR270C, strain vph1, hits give low values 0.993 | locus YOR290C, strain snf2, hits give low values 0.992 | locus YOR316C, strain cot1, hits give low values 1.02 | locus YPL051W, strain arl3, hits give low values 0.995 | locus YPL078C, strain atp4, hits give low values 1.03 | locus YPL106C, strain sse1, hits give low values 0.974 | locus YPL240C, strain hsp82, hits give low values 0.995 | locus YPL241C, strain CIN2, hits give low values 1.01 | locus YPL256C, strain CLN2, hits give low values 0.994 | locus YPR119W, strain clb2, hits give low values 1.01 | locus YPR141C, strain kar3, hits give low values 1.02 | locus YPR163C, strain tif3, hits give low values 0.999 | locus YPR167C, strain met16, hits give low values 1.01 | strain wtn01, hits give low values 1.01

From PubChem BioAssay AID1159580 (chemical genetic matrix, 2015)
